CYP2C9 act: increases human cytochrome P450 2C9 activity | P11712 | 96,000 compounds, 1.4% hits | activation factor at 5 µM | recombinant CYP2C9, luciferin-H conversion, luminescence; hits give high values; factor 1 = untreated enzyme, 0 = blocked;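 active = activation factor of 2 or more for CYP2C9 at a 5 µM dose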;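 also: 0 = sulfaphenazole-blocked wells and 1 = vehicle-only wells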
CYP2C9 inh: inhibitors of human CYP2C9 | P11712 | inhibition, % at 5 µM | CYP2C9 Supersomes, luciferin-H conversion, luminescence | 96,000 compounds, 20% hits | AID 777;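 active = blocking of liver enzyme CYP2C9 beyond about 50% at 5 µM, limit read from the data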
Cav32 inh: inhibitors of human Cav3.2 T-type calcium channel. O95180. Cav3.2-expressing cells, Fluo-4 calcium fluorescence FDSS; hits give low values. B-score at 10 µM. 100,000 compounds, 4% hits;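 active = single-dose well whose peak fluorescence ratio is a statistical outlier from its plate by either plate-standardised score or position-corrected B-score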
CYP2C19 inh: human CYP2C19 inhibition. P33261. CYP2C19 Supersomes, luciferin-H EGE luminescence, 30 min. 96,000 compounds, 21% hits. inhibition, % at 5 µM. AID 778;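 active = CYP2C19 inhibition above a set limit at 5 µM in the primary screen, cut at about 50% in these data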;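 also: plate controls were negative control wells for no effect and 2.5 mM tranylcypromine positive control for full effect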
Target sequence (P33261 whole entry, looked up): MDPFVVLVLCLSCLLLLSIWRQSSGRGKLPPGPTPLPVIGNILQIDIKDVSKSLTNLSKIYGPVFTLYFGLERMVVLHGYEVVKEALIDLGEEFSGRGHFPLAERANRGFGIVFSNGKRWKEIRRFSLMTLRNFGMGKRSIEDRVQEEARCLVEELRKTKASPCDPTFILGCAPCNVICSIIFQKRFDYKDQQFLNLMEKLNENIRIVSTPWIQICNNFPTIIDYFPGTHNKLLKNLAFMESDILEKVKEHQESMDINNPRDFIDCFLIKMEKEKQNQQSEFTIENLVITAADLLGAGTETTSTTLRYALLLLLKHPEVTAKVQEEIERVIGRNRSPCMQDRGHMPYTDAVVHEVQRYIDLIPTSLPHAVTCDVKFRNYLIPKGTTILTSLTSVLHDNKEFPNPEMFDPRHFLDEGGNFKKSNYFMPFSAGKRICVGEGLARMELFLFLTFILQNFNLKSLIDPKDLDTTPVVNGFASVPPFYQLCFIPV
CYP2C19 act: activators of human cytochrome P450 2C19. P33261. recombinant CYP2C19, luciferin-H EGE luminescence; hits give high values; 0 = fully inhibited enzyme, 1 = untreated enzyme. activation factor at 5 µM. 96,000 tested, under 10 active. AID 1025;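 active = activation factor of at least 2 at 5 µM in the primary screen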;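 also: 0 = wells with 2.5 mM tranylcypromine and 1 = vehicle-only wells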
* marks the source's active call; other numbers are inactive results; . = no result shown. The list is not random: actives were taken first. Their share in the collection is about 27%.

SMILES	CYP2C9 act	CYP2C9 inh	Cav32 inh	CYP2C19 inh	CYP2C19 act
CC(C)CCNc1nnnc2c1sc1nc(N3CCOCC3)c3c(c12)CC(C)(C)SC3	0.2	84.6*	-4.78*	36.9	0.6
CCc1ccc(NC(=O)N(CCN2CCOCC2)Cc2ccc3c(c2)CCCN3CC)cc1	0.8	24.4	-3.36	27.5	0.7
Cc1cc([N+](=O)[O-])ccc1NCc1ccc2ccccc2c1	0.2	77.3*	-0.0925	35.9	0.6
S=C1NC[C@H](Cc2cccc3ccccc23)N1CC1CCCCC1	.	.	0.536	.	.
Cc1ccc2[nH]c(-c3ccccc3)c(CN3CCOCC3)c(=O)c2c1	1.2	-15.5	0.00114	2.1	1
COc1ccc(C(=O)Nc2ccc3c4c(cccc24)CC3)cc1	2.2*	-124.8	-2.12	2.7	1
O=C(NCC(c1cccnc1)N1CCOCC1)c1ccc2c(c1)OCO2 (stereo not given)	.	.	-1.52	.	.
Cc1ccnc(NS(=O)(=O)c2ccc(NC(=O)c3c(-c4ccccc4Cl)noc3C)cc2)n1	.	.	-0.38	.	.
CCOC(=O)c1c(NC(C)=O)no[n+]1[O-]	.	.	-1.35	.	.
CC(C)CC(=O)Nc1ccccc1Oc1ccccc1	1	3.2	0.562	24.8	0.8
OCCNc1nc(Nc2cc(Cl)ccc2OC2CCCC2)nc(N2CCCC2)n1	.	.	-0.0998	.	.
Cc1ccc2cc(CN(Cc3ccccc3)Cc3nnnn3C3CCCC3)c(=O)[nH]c2c1	0.2	81.5*	.	86.7*	0.1
COc1ccc([C@@]2(O)c3c(ccc(CC=C(C)C)c3O)NC(=O)[C@@H]2OC)cc1	.	.	-2.5	.	.
Cn1c(SCC(=O)c2ccccc2)nnc1-c1cnccn1	0.9	7.9	-0.526	39.8	0.6
Cc1nn(-c2ccccc2)c2sc(C(=O)N3CCOCC3)cc12	.	.	0.356	.	.
CCSC(=O)N(CC)CC(=O)Nc1c(CC)cccc1CC	0.7	27.6	-0.4	41.8	0.6
O=C1NC2(CCc3ccccc32)C(=O)N1CCOc1ccc(Cl)cc1 (stereo not given)	0.2	77.2*	-4.84*	5.7	0.9
C=CCSc1nnnn1-c1ccc(OC)cc1	0.3	65.7*	-0.0623	98.3*	0
O=S(=O)(c1ccc(NCCc2c[nH]c3ccccc23)nc1)N1CCOCC1	0.7	27.7	-0.752	51.2*	0.5
O/N=C(\Cc1cscn1)c1ccc(O)cc1O	0.6	35.7	0.0309	46.7	0.5
N#Cc1c(C(F)(F)F)cc(-c2cccs2)nc1SCc1ccc(Cl)nc1	0.4	55.6*	-1.97	7.9	0.9
COC(=O)CC1Oc2ccccc2N(Cc2ccccc2)C1=O (stereo not given)	0.5	54.7*	-1.08	89.5*	0.1
C/C=C\C(=O)Nc1cccc(C2=NOC3(C2)C[C@H](C(N)=O)N(C(=O)[C@H]2CCC(=O)N2)C3)c1 (stereo not given in full)	.	.	0.776	.	.
Cc1ccc(S(=O)(=O)N2CCCCC2C(=O)NCc2ccco2)cc1 (stereo not given)	0.7	32.8	1.13	93.7*	0.1
CCC(C)Sc1nc2ccccc2c(=O)[nH]1 (stereo not given)	.	.	-0.493	.	.
SMILES	CYP2C9 act	CYP2C9 inh	Cav32 inh	CYP2C19 inh	CYP2C19 act
COc1ccccc1NC(=O)CSc1nnc(-c2ccccc2)o1	0.9	14.7	-2.24	59.1*	0.4
CC(C)C(CO)NC(=O)CC(=O)NC(CO)C(C)C (stereo not given)	0.9	6.7	0.271	-0.2	1
Cc1ccc2[nH]c(=O)c(N3CCOCC3)c(-c3ccccc3)c2c1	1.1	-11.1	-0.918	-7.0	1.1
CCOC(=O)c1nn(-c2ccccc2C)c(=O)c(C#N)c1C	0.9	7.9	0.693	64.8*	0.4
O=C(Nc1c(F)c(F)c(F)c(F)c1F)C1CCCCC1	0.9	14.4	-0.776	16.2	0.8
CCCCOc1ccc(OC(=O)c2cccnc2)cc1	0.6	39.4	0.0825	13.5	0.9
C=CCOC(=O)C1=C[C@@H](c2ccc3c(c2)OCO3)C[C@@H](OCc2ccc(CO)cc2)O1	.	.	-1.36	.	.
COc1cc(C2C3C(=O)N(Cc4ccccc4)C(=O)C3ON2c2ccccc2)cc(OC)c1OC (stereo not given)	0.7	25.7	-3.41	56.9*	0.4
O=C(CN1CCN(c2ccccn2)CC1)Nc1cc(C(F)(F)F)ccc1Cl	0.3	73.8*	0.153	25.5	0.7
CCn1cc(Br)c(C(=O)NN)n1	1.2	-23.3	-0.267	8.2	0.9
COc1ccc(-c2cc(C(=O)NCc3cccnc3)no2)cc1	0.4	57.5*	1.59	20.5	0.8
O=C(Nc1cccc(Cl)c1)N1CCCC1	1.1	-14.7	-0.329	-0.1	1
Cc1cccc(C2Nc3ccccc3C(=O)N2CCc2ccccc2)n1 (stereo not given)	0.4	61.4*	-0.311	61.4*	0.4
CCC(CC)C(=O)Nc1nnc(SCC(=O)N2CCN(c3ccccc3OC)CC2)s1	0.3	73.4*	0.299	50.3*	0.5
Cc1noc(C)c1CSc1nc2ccccc2s1	0.6	39.2	-0.659	94.4*	0.1
CCC(=O)N1CCN(c2cc(C)ccc2C)CC1	0.9	7.4	1.07	52.0*	0.5
O=C1c2ccccc2NC(c2ccc(Cl)cc2Cl)N1Cc1ccccc1 (stereo not given)	0.9	14.0	-5.26*	2.8	1
N#CC1=C(N)SC(N)=C(C#N)C1c1ccnc2ccccc12	0.3	69.5*	0.555	23.7	0.8
CC(C)NC(NC(=O)Cc1ccccc1)C(Cl)(Cl)Cl (stereo not given)	0.9	14.7	0.556	44.2	0.6
CC1(C(=O)OCC(=O)c2c[nH]c3ccccc23)CC1(Cl)Cl (stereo not given)	0.1	85.2*	.	96.8*	0
Cc1cc(OCC(=O)Nn2cnnc2)ccc1Br	0	100.3*	0.991	99.9*	0
O=c1ccc(S(=O)(=O)N2CCC(Cc3ccccc3)CC2)c[nH]1	0.7	33.4	0.282	35.2	0.6
COc1cnc(SCc2ccc(Cl)cc2Cl)nc1Cl	1	4.5	-2.05	9.4	0.9
COc1cccc(CNC(=O)c2ccccc2N)c1	0.9	8.8	0.739	78.2*	0.2
